Source: PubChem BioAssay (National Center for Advancing Translational Sciences (NCATS))
KB-V1 cytotox – qHTS assay for MDR1-selective chemotherapeutics: Primary screen using the drug-selected MDR subline cells KB-V1 | KB-V1 MDR cells viability, CellTiter-Glo, 72 h | Potency, µM (titrated, usually from 46.1 µM), usual class: cytotoxic | actives 3.4% (n = 400,000) | AID 1347076, 2019; note: nearly all actives have a fitted effect of over 60% in size
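KB-V1 cells (P-gp-expressing MDR subline of KB-3-1) in phenol-red-free DMEM with 10% FBS were exposed to library compounds over a concentration series for 72 h at 37 degrees C. Viability read by CellTiter-Glo luminescence; concentration-effect curves fitted after normalization.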
IL1B secr inh – qHTS for Inhibitors of Inflammasome Signaling: IL-1-beta AlphaLISA Primary Screen; THP-1 LPS/ATP IL-1B secretion, AlphaLISA, 16 h; active compounds read low; activity change, % at 57.5 µM; actives 4.7% (n = 360,000); in the data active = activity change below about -50%; inconclusive = mostly about -30% to -49%
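THP-1 cells pretreated 1 hr with compounds (up to 57.5 uM final), then stimulated with LPS (250 ng/mL final) plus ATP (1.25 mM final); secreted IL-1B measured by AlphaLISA after 16 hr, decreased signal indicating inhibition.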
MCF10A rerep – A quantitative high throughput screen for small molecules that induce DNA re-replication in MCF 10a normal breast cells | MCF 10A DNA re-replication, Hoechst nuclear intensity, 48 h | Potency, µM (series often up to 46.1 µM), most hits filed as activators | actives 2.9% (n = 350,000) | AID 624296, 2012; note: nearly all actives have a fitted effect of over 50% in size
SW480 rerep – A quantitative high throughput screen for small molecules that induce DNA re-replication in SW480 colon adenocarcinoma cells; SW480 DNA re-replication, Hoechst DNA content imaging, 48 h; Potency, µM (series often up to 46.1 µM), hits mostly activators; actives 1.8% (n = 340,000); AID 624297, 2012; note: nearly all actives have a fitted effect of over 55% in size
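Treated cells incubate 48 hr (37 C, 5% CO2), are stained 40 min with Hoechst, and nuclear fluorescence is enumerated; a rise in nuclei with high DNA signal marks re-replication.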
KB-3-1 tox – qHTS assay for MDR1-selective chemotherapeutics: Primary screen using the parental adenocarcinoma cell KB-3-1. KB-3-1 viability, CellTiter-Glo ATP luminescence, 72 h. Potency, µM (highest dose often 46.1 µM), hits mostly cytotoxic. actives 1.4% (n = 400,000); note: nearly all actives have a fitted effect of over 60% in size
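KB-3-1 cells, DMEM (no phenol red) + 10% FBS; compound by pin transfer, 72 h, 37 °C. Readout: CellTiter-Glo luminescence after 10 min. Data normalized, curve-fitted.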
Large screens that a line does not name were inactive; ! = not confirmed by another sample. Hits are enriched below; roughly 9.9% of the tested compounds scored in any of these assays. Unless noted, calls come from the whole dose curve; as a rule, active = well fitted curve in the direction sought with a large enough effect; inconclusive = small, poorly fitted or top-dose-only effect, or another doubt; inactive = no such curve, though single readings can be large; an effect the other way counts as inactive or inconclusive.

O=C1NC2c3c(Cl)sc(Cl)c3C(=O)C2O1 (stereo not drawn)	KB-V1 cytotox inconclusive, IL1B secr inh -102.7, MCF10A rerep 7.31µM, SW480 rerep inconclusive
CCN(CC)S(=O)(=O)c1ccc(/C=C/C(=O)OCC(=O)NCc2cccs2)cc1	MCF10A rerep inconclusive
COCC(C)NC(=O)c1noc2c1CCc1cc(OC)ccc1-2 (stereo not drawn)	KB-V1 cytotox 16µM, IL1B secr inh inconclusive, MCF10A rerep inconclusive
CCCCn1c(N)c(N(CC(C)C)C(=O)c2cc3c(s2)CCCCC3)c(=O)[nH]c1=O	SW480 rerep 7.31µM
O=C(NC(NC(=S)Nc1ccc(Cl)cc1Cl)C(Cl)(Cl)Cl)c1cccc([N+](=O)[O-])c1 (stereo not drawn)	KB-V1 cytotox inconclusive, IL1B secr inh -102, MCF10A rerep 12µM, SW480 rerep 21µM, KB-3-1 tox inconclusive
CC(C)(C)c1ccc(C(=O)NCCOc2ccccc2)cc1	none
COc1ccc2c(c1)C(=NN)c1cc(OC)ccc1-2	KB-V1 cytotox 10µM
Cc1ccc(-n2c(=O)c3c(cnn3C)n(CC(=O)Nc3cccc(Cl)c3)c2=O)cc1	none (no result: IL1B secr inh, MCF10A rerep, SW480 rerep)
CCCCC(=O)Oc1c(S(=O)(=O)c2ccccc2)c(C)nn1C(C)(C)C	IL1B secr inh -77.2, MCF10A rerep inconclusive
CC1CCCCN1C(=O)C1COc2ccccc2O1 (stereo not drawn)	none
CN(C)CCN(Cc1ccccc1)C(c1cc2ccccc2o1)c1nnnn1C(C)(C)C (stereo not drawn)	KB-V1 cytotox inconclusive, IL1B secr inh -54.3, KB-3-1 tox inconclusive (no result: MCF10A rerep, SW480 rerep)
Cc1cc(C)n(CC(=O)O)n1	none
CC(NC(=S)Nc1ccc(OC(F)F)c(Cl)c1)C(C)(C)C (stereo not drawn)	KB-V1 cytotox inconclusive, IL1B secr inh -96, KB-3-1 tox inconclusive
CCN(CC)S(=O)(=O)c1cc(NC(=O)c2ccc(-n3cncn3)c([N+](=O)[O-])c2)ccc1C	none (no result: KB-V1 cytotox, KB-3-1 tox)
CCN1CCc2c(sc(NC(=O)c3ccc(S(=O)(=O)N4CCCC4)cc3)c2C(=O)NC)C1	KB-V1 cytotox inconclusive, IL1B secr inh -97, MCF10A rerep 18µM, SW480 rerep inconclusive, KB-3-1 tox inconclusive
C#CCN(C[C@@H]1[C@@H](OC(=O)NCc2ccccc2)[C@@H](OC(=O)NCc2ccccc2)CN(C(=O)OC(C)C)N1C(=O)OC(C)C)S(=O)(=O)c1ccc(C)cc1	IL1B secr inh -58 (no result: MCF10A rerep, SW480 rerep)
Cc1ccc(Cl)cc1N1CCN(C(=O)CSc2nnc3n2C(C)(C)Cc2ccccc2-3)CC1	KB-V1 cytotox 12µM, IL1B secr inh inconclusive, MCF10A rerep 13µM, KB-3-1 tox inconclusive
Cc1ccc(Oc2nnc(-c3ccc(C)cc3)c3ccccc23)cc1	KB-V1 cytotox 18µM, KB-3-1 tox inconclusive
Cc1ccc(S(=O)(=O)NNC(=O)c2cc(C)c(C)cc2N)cc1	KB-V1 cytotox 16µM
O=C(COc1ccc(/C=N/NC(=O)c2cc3ccccc3o2)cc1Cl)Nc1ccccc1	KB-V1 cytotox 9.2µM, IL1B secr inh -98, MCF10A rerep inconclusive, KB-3-1 tox 7.3µM
COC(=O)CNC(=O)COC(=O)/C=C/c1ccc2ccccc2n1	IL1B secr inh -103, MCF10A rerep inconclusive, SW480 rerep inconclusive
COC(=O)Cc1c(C)[nH]n(-c2cc(Cl)cc(Cl)c2)c1=O	IL1B secr inh -65.3, MCF10A rerep inconclusive
CCc1nnc(NS(=O)(=O)c2ccc(NC(=O)c3ccc(C#N)cc3)cc2)s1	none
Cc1cc(C)c(C#N)c(SCC(=O)Nc2nnc(-c3ccccc3)s2)n1	MCF10A rerep 10.3µM
COc1ccnc(N2CCN(c3cccc(C(F)(F)F)c3)CC2)c1C#N	MCF10A rerep 21µM, SW480 rerep inconclusive
Cc1[nH][nH]c(=O)c1C(c1c(C)[nH][nH]c1=O)c1cn(Cc2ccc(F)cc2)c2ccccc12	KB-V1 cytotox inconclusive, IL1B secr inh -101, MCF10A rerep inconclusive, SW480 rerep 9.2µM, KB-3-1 tox inconclusive
COc1ccc(OCC(O)CN(CC(O)COc2ccc(OC)cc2)c2cccc(O)c2)cc1 (stereo not drawn)	IL1B secr inh -50.1
O=C(NCc1cccnc1)c1cc(C2CCCN(S(=O)(=O)c3cccs3)C2)on1 (stereo not drawn)	none (no result: MCF10A rerep, SW480 rerep)
CCNC(=O)C1CCCN(C(=O)c2cccc(OC(F)(F)F)c2)CC1 (stereo not drawn)	none (no result: MCF10A rerep, SW480 rerep)
Cc1cccn2c(CN3CCNC(=O)CC3)c(C(=O)N(C)CCc3ccccc3)nc12	none
O=C1N=c2ccccc2=C1c1c(O)n(-c2cccc(F)c2)[nH]c1=O	MCF10A rerep inconclusive
c1csc(CNc2nc(NCC3CCCCC3)c3sccc3n2)c1	KB-V1 cytotox inconclusive, IL1B secr inh inconclusive (no result: MCF10A rerep, SW480 rerep)
CCn1c(SCC(=O)N2c3ccccc3CCc3ccccc32)nc2c1c(=O)n(C)c(=O)n2C	KB-V1 cytotox 2.1µM
CCN(CC)c1ccc(/C=N/Nc2nc3ccccc3[nH]2)cc1	IL1B secr inh -85, MCF10A rerep 9.2µM, SW480 rerep 21µM
COc1cccc(C2C(C(=O)c3cccs3)=C(O)C(=O)N2CCN2CCOCC2)c1OC (stereo not drawn)	none
Cc1cc(NC(=O)CN2CCC(C)CC2)no1	none
Fc1ccc(-c2cc3ncc4c(n3n2)-c2cc(Cl)ccc2OC4)cc1	none (no result: IL1B secr inh, MCF10A rerep, SW480 rerep)
Cc1cc(SCC(=O)Nc2c(C)n(C)n(-c3ccccc3)c2=O)nc2ccccc12	none (no result: KB-V1 cytotox, KB-3-1 tox)
O=C(NC(NC(=S)Nc1ccccc1)C(Cl)(Cl)Cl)c1cccc(Cl)c1 (stereo not drawn)	KB-V1 cytotox inconclusive, IL1B secr inh -95, MCF10A rerep inconclusive, SW480 rerep inconclusive, KB-3-1 tox inconclusive
Cc1ccc(/C=C/C(=O)c2ccc(C)cc2)cc1	IL1B secr inh inconclusive, SW480 rerep inconclusive
Cc1ccc(Nc2nc3ccccc3c3nnc(C)n23)c(C)c1	none (no result: IL1B secr inh, MCF10A rerep, SW480 rerep)
COc1ccc(-c2cc([C@H]3[C@H]4C=CC[C@@H](C)[C@@H]4C(=O)N3Cc3ccccc3)ccc2F)cc1OC	KB-V1 cytotox inconclusive, MCF10A rerep inconclusive, KB-3-1 tox 16.4µM
S=c1[nH]nc(-c2ccccc2)n1/N=C/c1ccc(-c2ccccc2Cl)o1	KB-V1 cytotox 13µM, MCF10A rerep 8.2µM
Cc1ccccc1C(=O)Nc1ccccc1C(=O)OCc1cc(=O)n2nc(C3CC3)sc2n1	none (no result: IL1B secr inh, MCF10A rerep, SW480 rerep)
Cc1ccc2cccc(OCC(=O)Nc3cccc(S(=O)(=O)N4CCCC4)c3)c2n1	IL1B secr inh -71, MCF10A rerep inconclusive (no result: KB-V1 cytotox, KB-3-1 tox)
N#Cc1c(N)n(CCOC(=O)c2cccc(Br)c2)c2nc3ccccc3nc12	MCF10A rerep inconclusive, SW480 rerep inconclusive
CCc1ccccc1NC(=O)CSC1=C(C#N)C(c2ccc(O)c(OC)c2)C2=C(CCCC2=O)N1 (stereo not drawn)	MCF10A rerep 16µM, SW480 rerep inconclusive, KB-3-1 tox inconclusive
